DRD3 agonist – activates the human D3 dopamine receptor | P35462 | D3R DiscoveRx beta-arrestin cells, luminescence, 90 min | max activation, % | 410,000 compounds, 0.58% hits | AID 652048; in the data active means max activation above about 30%; further: 0% is about no effect
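Cells at 1500/well, incubated overnight, then treated with pinned compounds (dopamine as control) for 90 min at 37 degrees C. DiscoveRx reagent added for 30 - 60 minutes at room temperature; luminescence read.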
D1 potentiator – enhances dopamine response at the human D1 receptor; P21728; HEK293 TREx D1 cells, calcium flux, dopamine EC20 potentiation; potentiation, % at 10 µM; 360,000 compounds, 0.036% hits; AID 504651; in the data active means potentiation above about 30%; further: 0% is about no effect
Target sequence (P21728 whole entry, looked up): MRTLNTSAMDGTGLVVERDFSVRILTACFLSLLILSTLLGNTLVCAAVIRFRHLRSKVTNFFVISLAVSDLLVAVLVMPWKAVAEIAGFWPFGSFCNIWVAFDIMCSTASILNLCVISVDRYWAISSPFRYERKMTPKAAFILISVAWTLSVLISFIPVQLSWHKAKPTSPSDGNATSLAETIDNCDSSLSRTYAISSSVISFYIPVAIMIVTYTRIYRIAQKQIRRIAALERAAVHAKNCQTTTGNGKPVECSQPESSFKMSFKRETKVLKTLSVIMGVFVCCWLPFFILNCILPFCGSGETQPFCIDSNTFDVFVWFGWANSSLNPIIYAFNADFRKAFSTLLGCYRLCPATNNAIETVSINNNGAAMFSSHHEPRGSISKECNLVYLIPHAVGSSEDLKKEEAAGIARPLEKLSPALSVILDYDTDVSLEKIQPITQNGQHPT
ERG-DNA inh – ERG Ets/DNA interaction inhibition. P11308. fluorescence polarization, His-ERG Ets domain / labelled DNA. Potency, µM (series often up to 76.9 µM), for the others: at the highest dose FP activity, negative = inhibition, hits mostly inhibitors. 370,000 compounds, 0.028% hits; active means well fitted inhibition curve with a large enough effect in the polarisation, with a control signal flat; inconclusive means small, poorly fitted or top-dose-only effect, or effect the other way, or a change in a side signal; inactive means no such curve, though single readings can be large or run the other way; the % refers to the polarisation;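 further: polarization taken with two DNA probes labelled with fluorescein and Texas red; potency means the concentration at half of the fitted maximal effect; % of control where 0% means no effect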
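His-tagged ERG Ets domain (1 uM in the protein solution; 300mM KCl, 50mM Tris-HCl, 1mM EDTA, 1mM DTT, pH 7.5) received compound, then a probe mix of 5 nM fluorescein-DNA and 100nM Texas-615-DNA. Fluorescence polarization was read for both dyes.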
D3 antag – D3 dopamine receptor (human) antagonism. D3R cells, DiscoveRx beta-arrestin luminescence, antagonist mode; hits give low values. max response, negative = inhibition, %. 360,000 compounds, 2.5% hits; in the data active means max response below about -50%; inconclusive means no clear call, values can overlap the other calls; further: on the % scale 0 is the no-effect control and ±100 the full control effect
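Cells plated overnight at 1500 cells/well, then exposed to library compounds with dopamine controls for 90 minutes at 37 degrees C. DiscoveRx reagent added for 30–60 minutes at room temperature; luminescence read, quantitative HTS format.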
D1 ag – human D1 receptor agonism; P21728; HEK293 T-REx D1 cells, calcium flux, agonist mode; activation, % at 2 µM; 360,000 compounds, 1% hits; in the data active means activation above about 30%; further: 0% is about no effect
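Agonism was scored from calcium flux recorded over 180 s (1 read/s) after pintool compound addition, following a 10-cycle baseline. Cells were inducible force-coupled HEK293 TREx D1, plated overnight at 30 C and loaded with no-wash calcium dye.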
D1 antagonist – human D1 dopamine receptor antagonism. AID 504652. activity change, negative = inhibition, % at 10 µM. 360,000 compounds, 3.2% hits. P21728. HEK293 TREx D1 cells, calcium flux, dopamine EC80; hits give low values; in the data active means activity change below about -30%; further: on the % scale 0 is the no-effect control and ±100 the full control effect
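Tetracycline-induced HEK293 T-REx cells with force-coupled D1 receptor were loaded with a no-wash calcium dye. Compound was added after a 10 s baseline and read kinetically for 180 s; EC80 dopamine was then added and calcium flux followed another 180 s.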
Numbers without * were called inactive; ? = inconclusive; nt = no result given; ! = not active in a repeat; [ ] = dose if it differs, or a comment. An excerpt weighted towards active compounds, which were near 6.1% of everything screened.

SMILES | DRD3 agonist | D1 potentiator | ERG-DNA inh | D3 antag | D1 ag | D1 antagonist
COc1cc(CN2CCN(Cc3c[nH]c4ccccc34)CC2CCO)cc(OC)c1 (stereo not given) | -10 | 1 | -1% | 0 | 17 | 8
CS(=O)(=O)Nc1nnc(C2CCCC2)s1 | 7 | -6 | 0%[15.4 µM] | 3 | 1 | 9
Cc1onc(-c2ccccc2Cl)c1C(=O)NCC(=O)O | -4 | -7 | 0% | 23 | 3 | 31
CCN(c1cccc(C(F)(F)F)c1)S(=O)(=O)c1ccc2c(c1)CCN2C(C)=O | 0 | -6 | 8% | -62* | 3 | -11
Cc1ccc(OCC(O)CN2CCN(CCO)CC2)c(C)c1 (stereo not given) | -11 | -1 | 2% | -15 | -2 | -28
Cc1nn(C)cc1/C=N/NC(=O)c1ccco1 | -2 | 1 | 11% | 4 | 3 | -12
Cc1cc(C)n(CC(=O)NC2C(=O)N3C(C(=O)O)=C(CSc4nnc(C)s4)CSC23)n1 (stereo not given) | -6 | -8 | -3% | -21 | 2 | 15
Cc1ccccc1-n1c(SCC(=O)NCC2CCCO2)nnc1-c1ccncc1 (stereo not given) | 4 | nt | -30% | -2 | nt | nt
CC1=C(C(=O)OCc2ccccc2)C(c2cccc3ccccc23)NC(=O)N1CCCC(=O)O (stereo not given) | 1 | -1 | -3% | 0 | 1 | -39*
CCOC(=O)C(CC)n1cnc2c(cnn2-c2ccc(Cl)cc2)c1=O (stereo not given) | 4 | -3 | 7% | 70 | 10 | -32*
COc1ccccc1Cc1noc(COc2cccc(C)c2C)n1 | -11 | -6 | -3% | 10 | 14 | -78*
CCCCCCc1cc2cc(-c3nnc(-c4ccc(C)cc4)o3)c(=O)oc2cc1O | 10 | 4 | 4% | nt | 221* | 23
CCOC(=O)C(Cc1ccccc1)NC(=O)CCc1nnc2ccc(N3CCOCC3)nn12 (stereo not given) | 8 | -6 | 10% | -6 | 2 | -30*
O=[N+]([O-])c1ccc2[nH]ncc2c1 | 0 | -9 | 1% | 11 | 4 | -44*
COC(=O)CCC(=O)NC(=S)Nc1sc(C)c(C)c1C(N)=O | -7 | 1 | 4% | ? | 1 | 8
O=C(CSc1nnc(-c2ccncc2)n1C1CC1)c1cccs1 | 0 | nt | nt | -9 | nt | nt
COc1ccc2nc(Sc3c([N+](=O)[O-])nc(C)n3Cc3ccccc3)[nH]c2c1 | -10 | 6 | -3% | -75* | 0 | 7
CCOc1ccccc1C(=O)NCCCN1CCN(CCCNC(=O)c2ccccc2OCC)CC1 | -3 | 0 | -1% | -53* | 0 | -3
CCOC(=O)COc1c(OC)cc(Cl)cc1C1Nc2ccccc2C(=O)N1c1ccc(F)cc1 (stereo not given) | 3 | -2 | nt | -6 | 2 | -3
COC(=O)c1ccccc1S(=O)(=O)N1CCC(C(=O)OCc2ccc([N+](=O)[O-])cc2)CC1 | 1 | -2 | 9% | 17 | 13 | -40*
CCOc1ccc(NC(=O)c2ccc(F)c(S(=O)(=O)N(Cc3ccc(C(=O)OC)cc3)Cc3ccc(OC)c(OC)c3)c2)cc1 | 5 | 2 | -8% | nt | 0 | 10
Cc1ccccc1-c1nc(CN2CCC(C(=O)NCc3ccc(F)cc3)CC2)c(C)o1 | -6 | -3 | -1% | nt | 41* | -9
CCOC(=O)CC(NC(=O)CCc1c(C)nc2c(c1C)c(=O)n(C)c(=O)n2C)c1ccc(OCC)c(OC)c1 (stereo not given) | 2 | -4 | 3% | nt | 0 | -33*
COc1ccc(C(NC(=O)C2CCN(CCOc3ccc(Cl)cc3)CC2)c2cccs2)cc1 (stereo not given) | -18 | nt | nt | -81* | nt | nt
O=c1c2[nH]cnc2n(-c2ccc(F)cc2)c(=O)n1Cc1ccccc1 | -8 | -6 | 0% | -20 | 4 | 6
SMILES | DRD3 agonist | D1 potentiator | ERG-DNA inh | D3 antag | D1 ag | D1 antagonist
COc1ccccc1N1CCN(C2CCCN(C(=O)c3cc(C(C)C)on3)C2)CC1 (stereo not given) | -2 | nt | nt | -62* | nt | nt
COc1cccc(C(=O)Nc2cccc3ccccc23)c1OC | 2 | 4 | 5% | 20 | 2 | -35*
CCOC(=O)c1c(C)[nH]c(C)c1C(=O)CSc1nc(N)cc(=O)[nH]1 | -6 | 2 | -9% | 16 | 3 | 2
N#Cc1cn(OCc2ccccc2)c(=O)[nH]c1=O | -13 | -12 | 0% | ? | 6 | -24
COc1cccc(CNS(=O)(=O)c2cccc(S(=O)(=O)N3CCOCC3)c2)c1 | 7 | 0 | 9% | 12 | 1 | -11
O=S(=O)(c1cccc(C(F)(F)F)c1)N(CCCN1CCOCC1)Cc1cccs1 | -19 | -9 | -2% | -80*! | 7 | -15
CCOC(=O)C1(CCCc2ccccc2)CCN(CCCn2cccn2)CC1 | -1 | -1 | 21% | ? | 37* | -8
CCOC(=O)c1cc(-c2ccc(F)cc2)n(CC(=O)NCc2ccc(OC)cc2)c1C | 3 | -2 | 0% | nt | 1 | -4
O=C(O)C1C2CCCCC2=C2CCCCC2C1C(=O)c1ccccc1 (stereo not given) | -2 | 6 | 18% | -13 | -1 | 0
CC(C)Nc1nc(NC(C)(C)C)nc(Oc2ccc(=O)n(-c3ccccc3)n2)n1 | -1 | 3 | -17% | 19 | 37* | 4
Cc1nc(-c2ccc(NC(=O)c3ccc(Br)o3)cc2)cs1 | 4 | -4 | -2% | 5 | 7 | 1
Cc1nc2ccc(-c3nc4cc(N)ccc4o3)cc2[nH]1 | 4 | -5 | -9% | 41 | 2 | -17
COc1ccc(CNC(=O)CN(Cc2ccccc2OC)C(=O)c2csnn2)cc1 | -6 | -2 | 5% | 3 | 2 | 4
COc1ccc(Cc2nn3c(-c4ccccc4OC)nnc3s2)cc1 | 6 | -3 | 0% | -10 | 4 | -12
Cn1nc(NC(=O)C(F)(F)F)c2ncc(-c3ccccc3)nc21 | -11 | nt | nt | ? | nt | nt
Nc1cc(S(=O)(=O)N2CCOCC2)ccc1Oc1cccc(Br)c1 | -2 | -11 | 0% | -18 | 12 | -44*
COc1cc(NC(=O)C2CCN(S(=O)(=O)Cc3ccccc3)CC2)c(OC)cc1Cl | -14 | -2 | 0% | nt | -3 | -4
CCCN1CCN(CCCNC(=O)c2ccc3c(c2)sc2nc(-c4ccc(C)cc4)cn23)CC1 | -16 | -2 | -4% | nt | 2 | -30*
COc1cccc(Cn2nnc3c(=O)[nH]c(C4CCCN(C(=O)c5ccc(C)cc5)C4)nc32)c1 (stereo not given) | -5 | -2 | -4% | nt | 2 | -2
COc1ccccc1N(C)S(=O)(=O)c1ccc(C(=O)NCCc2ccc(F)cc2)cc1 | -3 | -1 | 1% | 10 | 6 | 2
COc1cc2c(cc1OC)C1(CCCC1)CNC2c1cccc([N+](=O)[O-])c1 (stereo not given) | -35 | -2 | -3% | -77* | 0 | 9
COc1ccccc1N1CCN(CC(O)c2ccc3cc[nH]c3c2)CC1 (stereo not given) | -15 | -6 | -7% | -82* | -1 | -2

From PubChem BioAssay
